Source: article PMC7862700, “An all-to-all approach to the identification of sequence-specific readers for epigenetic DNA modifications on cytosine”

Tests used:
Test in all cases: DAPPL (digital affinity profiling via proximity ligation, sequencing); 10 mM Tris-HCl pH 7.5, 50 mM NaCl, 1 mM DTT, 4% glycerol, room temperature, 30 min; GST-TFs on glutathione beads, 16-mer random dsDNA library, 0.1% formaldehyde crosslink after washing; high values mean tight binding
Details in all cases: protein: recombinant; tags: N-terminal GST; dsDNA, one strand shown
ELK1 = biological target: T1, ELK1 (Homo sapiens, UniProt P19419 1-428)
T1 sequence: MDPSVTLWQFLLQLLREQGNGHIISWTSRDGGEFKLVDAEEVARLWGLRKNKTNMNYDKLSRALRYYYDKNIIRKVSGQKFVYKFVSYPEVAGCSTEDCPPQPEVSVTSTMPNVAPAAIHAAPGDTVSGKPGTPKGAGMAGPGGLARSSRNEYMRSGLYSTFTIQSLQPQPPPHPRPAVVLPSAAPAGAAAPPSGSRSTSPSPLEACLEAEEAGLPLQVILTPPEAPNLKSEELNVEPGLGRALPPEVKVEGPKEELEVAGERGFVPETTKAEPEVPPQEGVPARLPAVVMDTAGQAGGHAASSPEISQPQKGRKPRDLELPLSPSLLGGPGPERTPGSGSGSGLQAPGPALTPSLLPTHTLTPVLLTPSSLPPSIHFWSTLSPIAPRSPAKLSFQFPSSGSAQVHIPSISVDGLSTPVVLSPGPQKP
Method in brief: (§1)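 Pools were built from human transcription factors expressed in yeast as GST fusions, captured on glutathione beads and DNA-barcoded, along with a tag-only sample. Incubation with 200 nmole of a 16-mer random double-stranded DNA library lasted 30 min at room temperature in Tris/NaCl/DTT/glycerol buffer, and was followed by washing, 0.1% formaldehyde crosslinking, proximity ligation, PCR amplification and Illumina NextSeq500 sequencing. Binding signal is the quotient of each hexamer's read frequency for a factor and its frequency for the tag-only sample.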

GABPA = biological target: T2, GABPA (Homo sapiens, UniProt Q06546 1-454)
T2 sequence: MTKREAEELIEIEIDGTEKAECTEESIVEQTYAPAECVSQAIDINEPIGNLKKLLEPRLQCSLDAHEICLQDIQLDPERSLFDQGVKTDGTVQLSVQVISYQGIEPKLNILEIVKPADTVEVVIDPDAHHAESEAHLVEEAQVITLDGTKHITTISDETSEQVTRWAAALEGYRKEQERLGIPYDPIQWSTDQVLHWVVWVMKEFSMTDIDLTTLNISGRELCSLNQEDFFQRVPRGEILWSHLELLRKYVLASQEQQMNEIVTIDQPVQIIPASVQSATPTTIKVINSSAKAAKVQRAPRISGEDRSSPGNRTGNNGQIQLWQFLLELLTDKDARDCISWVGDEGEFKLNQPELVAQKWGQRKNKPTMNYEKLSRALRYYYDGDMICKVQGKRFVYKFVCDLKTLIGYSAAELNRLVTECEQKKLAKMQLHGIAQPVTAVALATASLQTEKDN
Method in brief: as §1

ERG = biological target: T3, ERG (Homo sapiens, UniProt P11308 1-479)
T3 sequence: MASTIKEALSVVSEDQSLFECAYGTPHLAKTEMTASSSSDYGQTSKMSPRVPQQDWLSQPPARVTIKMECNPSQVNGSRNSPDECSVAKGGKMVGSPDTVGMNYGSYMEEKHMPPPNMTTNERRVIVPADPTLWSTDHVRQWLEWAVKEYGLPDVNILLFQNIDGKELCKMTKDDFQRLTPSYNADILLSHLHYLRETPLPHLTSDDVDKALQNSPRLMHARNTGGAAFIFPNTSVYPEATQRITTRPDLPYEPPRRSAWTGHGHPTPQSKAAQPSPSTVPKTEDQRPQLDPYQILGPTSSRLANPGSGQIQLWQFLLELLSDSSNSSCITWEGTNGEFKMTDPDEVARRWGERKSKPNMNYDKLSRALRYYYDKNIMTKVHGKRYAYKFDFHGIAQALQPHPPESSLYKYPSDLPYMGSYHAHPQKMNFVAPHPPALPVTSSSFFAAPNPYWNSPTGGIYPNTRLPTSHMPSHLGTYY
Method in brief: as §1

ELF1 = ELF1 (Homo sapiens, UniProt P32519 1-619)
Method in brief: as §1

EHF = biological target: T4, EHF (Homo sapiens, UniProt Q9NZC4 1-300)
T4 sequence: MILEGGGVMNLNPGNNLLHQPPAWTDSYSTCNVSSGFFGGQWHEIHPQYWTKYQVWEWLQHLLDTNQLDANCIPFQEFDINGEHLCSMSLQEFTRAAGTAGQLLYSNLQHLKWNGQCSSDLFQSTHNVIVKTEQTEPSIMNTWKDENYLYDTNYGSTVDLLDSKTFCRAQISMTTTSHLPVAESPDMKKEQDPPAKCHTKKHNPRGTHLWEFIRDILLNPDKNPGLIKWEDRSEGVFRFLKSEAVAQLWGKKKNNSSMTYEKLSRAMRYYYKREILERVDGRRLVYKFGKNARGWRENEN
Method in brief: as §1

SPIB = SPIB (Homo sapiens, UniProt Q01892 1-262)
Method in brief: as §1

FEV = biological target: T5, FEV (Homo sapiens, UniProt Q99581 1-238)
T5 sequence: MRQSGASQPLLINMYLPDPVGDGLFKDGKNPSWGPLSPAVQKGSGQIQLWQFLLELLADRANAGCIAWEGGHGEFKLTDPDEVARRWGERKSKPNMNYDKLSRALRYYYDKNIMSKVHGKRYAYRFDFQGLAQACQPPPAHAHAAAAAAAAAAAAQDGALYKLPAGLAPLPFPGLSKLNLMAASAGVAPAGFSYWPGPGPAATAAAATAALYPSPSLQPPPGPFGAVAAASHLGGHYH
Method in brief: as §1

ETV5 = ETV5 (Homo sapiens, UniProt P41161 1-510)
Method in brief: as §1

ELF4 = ELF4 (Homo sapiens, UniProt Q99607 1-663)
Method in brief: as §1

ELK4 = biological target: T6, ELK4 (Homo sapiens, UniProt P28324-2 1-405)
T6 sequence: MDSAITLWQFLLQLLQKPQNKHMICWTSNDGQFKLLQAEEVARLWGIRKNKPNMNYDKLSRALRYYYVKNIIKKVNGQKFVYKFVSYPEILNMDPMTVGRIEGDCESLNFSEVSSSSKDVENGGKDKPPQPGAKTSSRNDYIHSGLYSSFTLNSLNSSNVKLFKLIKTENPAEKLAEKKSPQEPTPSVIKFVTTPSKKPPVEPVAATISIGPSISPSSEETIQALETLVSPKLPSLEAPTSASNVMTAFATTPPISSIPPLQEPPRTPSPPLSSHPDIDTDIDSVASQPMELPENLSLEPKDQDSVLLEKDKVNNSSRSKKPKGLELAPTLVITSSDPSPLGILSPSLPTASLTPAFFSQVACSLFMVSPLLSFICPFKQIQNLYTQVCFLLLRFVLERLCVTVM
Method in brief: as §1

ETV2 = biological target: T7, ETV2 (Homo sapiens, UniProt O00321 1-342)
T7 sequence: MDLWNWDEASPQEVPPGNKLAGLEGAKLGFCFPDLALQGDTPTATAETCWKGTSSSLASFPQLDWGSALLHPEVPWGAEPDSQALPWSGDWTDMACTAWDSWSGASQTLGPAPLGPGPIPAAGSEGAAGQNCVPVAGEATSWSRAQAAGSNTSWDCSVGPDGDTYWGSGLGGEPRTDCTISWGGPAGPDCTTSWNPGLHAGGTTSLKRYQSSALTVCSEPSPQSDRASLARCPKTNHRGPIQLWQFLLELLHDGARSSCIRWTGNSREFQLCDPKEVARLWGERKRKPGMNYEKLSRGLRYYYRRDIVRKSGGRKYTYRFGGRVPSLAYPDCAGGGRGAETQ
Method in brief: as §1

ELF3 = biological target: T8, ELF3 (Homo sapiens, UniProt P78545 1-371)
T8 sequence: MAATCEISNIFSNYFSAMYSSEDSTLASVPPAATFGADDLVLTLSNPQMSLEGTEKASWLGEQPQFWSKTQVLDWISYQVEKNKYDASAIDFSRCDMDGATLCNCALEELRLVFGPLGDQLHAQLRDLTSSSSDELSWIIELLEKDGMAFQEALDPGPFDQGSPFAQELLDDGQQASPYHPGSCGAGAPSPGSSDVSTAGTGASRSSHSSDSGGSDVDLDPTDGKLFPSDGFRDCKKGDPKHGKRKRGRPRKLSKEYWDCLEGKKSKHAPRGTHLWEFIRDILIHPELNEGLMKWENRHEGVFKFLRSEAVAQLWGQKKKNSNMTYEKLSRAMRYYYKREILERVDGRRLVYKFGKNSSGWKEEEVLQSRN
Method in brief: as §1

ERF = biological target: T9, ERF (Homo sapiens, UniProt P50548 1-548)
T9 sequence: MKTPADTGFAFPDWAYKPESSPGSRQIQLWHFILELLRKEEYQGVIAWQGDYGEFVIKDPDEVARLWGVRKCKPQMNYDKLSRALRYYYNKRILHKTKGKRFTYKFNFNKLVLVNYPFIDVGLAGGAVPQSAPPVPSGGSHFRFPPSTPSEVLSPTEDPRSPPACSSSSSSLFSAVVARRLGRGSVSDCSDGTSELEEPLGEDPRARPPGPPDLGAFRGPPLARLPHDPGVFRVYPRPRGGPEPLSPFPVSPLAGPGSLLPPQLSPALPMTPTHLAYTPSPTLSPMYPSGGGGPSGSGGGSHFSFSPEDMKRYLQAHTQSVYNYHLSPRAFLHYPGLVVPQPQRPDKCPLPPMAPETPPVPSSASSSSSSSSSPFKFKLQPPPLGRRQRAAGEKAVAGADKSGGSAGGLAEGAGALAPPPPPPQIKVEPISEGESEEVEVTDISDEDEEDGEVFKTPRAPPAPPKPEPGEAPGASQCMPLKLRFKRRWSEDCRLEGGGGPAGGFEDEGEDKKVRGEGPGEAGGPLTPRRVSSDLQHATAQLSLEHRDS
Method in brief: as §1

ETV3L = biological target: T10, ETV3L (Homo sapiens, UniProt Q6ZN32 1-361)
T10 sequence: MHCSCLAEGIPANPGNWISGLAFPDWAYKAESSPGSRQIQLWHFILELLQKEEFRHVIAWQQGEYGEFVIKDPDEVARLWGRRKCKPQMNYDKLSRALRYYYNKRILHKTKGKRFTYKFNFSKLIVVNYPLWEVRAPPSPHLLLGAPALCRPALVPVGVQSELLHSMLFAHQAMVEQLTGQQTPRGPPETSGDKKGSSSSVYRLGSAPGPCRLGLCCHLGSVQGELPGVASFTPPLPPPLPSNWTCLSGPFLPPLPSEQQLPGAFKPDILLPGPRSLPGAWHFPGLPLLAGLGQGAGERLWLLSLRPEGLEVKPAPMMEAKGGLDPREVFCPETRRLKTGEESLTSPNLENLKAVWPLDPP
Method in brief: as §1

ETS2 = biological target: T11, ETS2 (Homo sapiens, UniProt P15036 1-469)
T11 sequence: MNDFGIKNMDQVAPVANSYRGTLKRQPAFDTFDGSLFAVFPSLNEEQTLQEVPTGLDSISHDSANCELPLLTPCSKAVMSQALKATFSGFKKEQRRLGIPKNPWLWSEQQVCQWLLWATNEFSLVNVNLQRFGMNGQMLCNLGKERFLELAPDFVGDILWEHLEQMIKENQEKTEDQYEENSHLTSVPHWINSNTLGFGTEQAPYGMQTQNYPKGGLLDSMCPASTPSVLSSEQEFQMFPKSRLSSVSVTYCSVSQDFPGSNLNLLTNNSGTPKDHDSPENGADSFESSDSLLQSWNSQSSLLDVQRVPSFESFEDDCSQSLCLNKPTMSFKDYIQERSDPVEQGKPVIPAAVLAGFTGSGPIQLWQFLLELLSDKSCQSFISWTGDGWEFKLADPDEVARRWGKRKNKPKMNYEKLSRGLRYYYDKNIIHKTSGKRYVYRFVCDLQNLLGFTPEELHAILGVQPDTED
Method in brief: as §1

SPDEF = biological target: T12, SPDEF (Homo sapiens, UniProt O95238 1-335)
T12 sequence: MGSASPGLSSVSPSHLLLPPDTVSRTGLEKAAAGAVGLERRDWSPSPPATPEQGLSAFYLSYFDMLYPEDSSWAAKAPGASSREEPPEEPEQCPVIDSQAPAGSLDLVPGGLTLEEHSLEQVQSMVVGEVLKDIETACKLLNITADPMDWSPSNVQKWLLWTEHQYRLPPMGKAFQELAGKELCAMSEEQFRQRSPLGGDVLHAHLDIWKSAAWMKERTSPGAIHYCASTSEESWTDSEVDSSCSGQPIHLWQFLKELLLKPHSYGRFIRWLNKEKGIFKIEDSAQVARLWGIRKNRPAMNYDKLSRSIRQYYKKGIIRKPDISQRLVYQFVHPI
Method in brief: as §1

ETV3 = biological target: T13, ETV3 (Homo sapiens, UniProt P41162-2 1-143)
T13 sequence: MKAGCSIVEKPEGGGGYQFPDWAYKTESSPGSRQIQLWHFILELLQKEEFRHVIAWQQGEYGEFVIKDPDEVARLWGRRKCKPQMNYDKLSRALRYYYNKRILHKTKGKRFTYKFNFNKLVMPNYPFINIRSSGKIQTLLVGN
Method in brief: as §1

ETV6 = ETV6 (Homo sapiens, UniProt P41212 1-452)
Method in brief: as §1

SPIB, sequence (Q01892 whole entry): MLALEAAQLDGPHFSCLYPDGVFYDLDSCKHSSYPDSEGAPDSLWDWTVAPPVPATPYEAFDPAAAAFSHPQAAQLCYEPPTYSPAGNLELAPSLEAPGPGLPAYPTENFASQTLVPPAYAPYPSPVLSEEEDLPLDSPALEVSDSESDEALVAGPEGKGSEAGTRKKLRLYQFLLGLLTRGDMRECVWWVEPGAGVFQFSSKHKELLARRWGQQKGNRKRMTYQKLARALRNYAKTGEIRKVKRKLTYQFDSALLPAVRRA
ELF4, sequence (Q99607 whole entry): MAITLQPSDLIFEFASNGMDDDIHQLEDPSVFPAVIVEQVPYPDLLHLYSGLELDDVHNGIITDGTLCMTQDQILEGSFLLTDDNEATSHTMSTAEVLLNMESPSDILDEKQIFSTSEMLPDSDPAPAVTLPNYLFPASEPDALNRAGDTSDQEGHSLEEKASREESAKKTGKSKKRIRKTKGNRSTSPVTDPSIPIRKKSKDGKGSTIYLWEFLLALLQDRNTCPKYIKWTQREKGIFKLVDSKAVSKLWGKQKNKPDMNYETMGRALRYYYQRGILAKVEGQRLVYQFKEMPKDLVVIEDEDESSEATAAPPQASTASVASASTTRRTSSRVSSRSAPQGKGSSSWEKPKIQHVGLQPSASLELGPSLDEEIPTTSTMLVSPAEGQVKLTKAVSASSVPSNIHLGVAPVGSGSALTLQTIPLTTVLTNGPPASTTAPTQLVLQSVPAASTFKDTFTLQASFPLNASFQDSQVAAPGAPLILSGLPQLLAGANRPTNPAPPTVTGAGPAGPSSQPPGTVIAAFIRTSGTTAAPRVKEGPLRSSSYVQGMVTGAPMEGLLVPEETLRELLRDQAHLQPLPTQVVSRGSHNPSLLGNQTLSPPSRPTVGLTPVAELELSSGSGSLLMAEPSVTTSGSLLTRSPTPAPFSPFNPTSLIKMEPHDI
ETV5, sequence (P41161 whole entry): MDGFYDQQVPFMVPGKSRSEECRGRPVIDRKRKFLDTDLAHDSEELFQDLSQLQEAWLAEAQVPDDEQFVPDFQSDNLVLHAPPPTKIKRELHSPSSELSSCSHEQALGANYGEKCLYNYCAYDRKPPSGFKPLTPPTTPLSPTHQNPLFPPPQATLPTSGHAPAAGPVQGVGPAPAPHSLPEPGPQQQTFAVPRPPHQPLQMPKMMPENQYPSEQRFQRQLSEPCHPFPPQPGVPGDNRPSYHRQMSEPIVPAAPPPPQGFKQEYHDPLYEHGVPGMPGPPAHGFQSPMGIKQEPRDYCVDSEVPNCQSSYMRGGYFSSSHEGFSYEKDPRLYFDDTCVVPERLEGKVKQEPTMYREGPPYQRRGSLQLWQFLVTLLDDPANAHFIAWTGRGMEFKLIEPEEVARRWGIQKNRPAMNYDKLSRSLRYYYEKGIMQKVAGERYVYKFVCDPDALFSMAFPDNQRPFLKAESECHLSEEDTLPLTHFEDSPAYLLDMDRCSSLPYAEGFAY
ELF1, sequence (P32519 whole entry): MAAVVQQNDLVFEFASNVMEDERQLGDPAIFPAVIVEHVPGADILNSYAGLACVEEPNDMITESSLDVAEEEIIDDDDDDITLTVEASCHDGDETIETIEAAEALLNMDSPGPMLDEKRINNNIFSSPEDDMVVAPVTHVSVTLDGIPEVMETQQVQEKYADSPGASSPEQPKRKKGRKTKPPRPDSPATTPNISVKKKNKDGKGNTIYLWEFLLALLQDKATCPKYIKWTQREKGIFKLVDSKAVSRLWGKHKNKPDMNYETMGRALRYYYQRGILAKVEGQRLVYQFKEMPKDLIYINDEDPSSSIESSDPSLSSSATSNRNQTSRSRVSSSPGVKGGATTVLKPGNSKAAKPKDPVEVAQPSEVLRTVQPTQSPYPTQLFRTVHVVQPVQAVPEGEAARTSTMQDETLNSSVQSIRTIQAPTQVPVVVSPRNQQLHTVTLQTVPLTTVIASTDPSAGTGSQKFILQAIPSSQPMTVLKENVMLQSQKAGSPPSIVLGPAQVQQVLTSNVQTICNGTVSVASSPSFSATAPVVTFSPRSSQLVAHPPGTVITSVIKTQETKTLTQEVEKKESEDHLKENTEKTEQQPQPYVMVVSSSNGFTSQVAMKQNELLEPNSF
ETV6, sequence (P41212 whole entry): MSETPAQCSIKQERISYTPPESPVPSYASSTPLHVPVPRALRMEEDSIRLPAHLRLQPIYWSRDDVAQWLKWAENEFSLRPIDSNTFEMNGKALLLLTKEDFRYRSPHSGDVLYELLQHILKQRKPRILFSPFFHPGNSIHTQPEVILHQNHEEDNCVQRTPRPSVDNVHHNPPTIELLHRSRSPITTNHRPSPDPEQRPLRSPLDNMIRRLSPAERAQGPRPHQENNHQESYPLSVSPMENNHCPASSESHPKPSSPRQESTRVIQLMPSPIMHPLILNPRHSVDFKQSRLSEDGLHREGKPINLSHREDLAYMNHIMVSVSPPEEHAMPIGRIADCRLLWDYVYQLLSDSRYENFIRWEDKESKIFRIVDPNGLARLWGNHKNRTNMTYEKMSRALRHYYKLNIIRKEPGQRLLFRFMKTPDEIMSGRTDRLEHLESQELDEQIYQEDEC

Which results are given for AGCGCC?
binding signal (ELK1): 1.06 fold enrichment (6-mer frequency, TF over GST control); binding signal (GABPA): 1.07 fold enrichment (6-mer frequency, TF over GST control); binding signal (ERG): 1.05 fold enrichment (6-mer frequency, TF over GST control); binding signal (ELF1): 1.13 fold enrichment (6-mer frequency, TF over GST control); binding signal (EHF): 1.13 fold enrichment (6-mer frequency, TF over GST control); binding signal (SPIB): 1.1 fold enrichment (6-mer frequency, TF over GST control); binding signal (FEV): 1.19 fold enrichment (6-mer frequency, TF over GST control); binding signal (ETV5): 1.04 fold enrichment (6-mer frequency, TF over GST control); binding signal (ELF4): 1.09 fold enrichment (6-mer frequency, TF over GST control); binding signal (ELK4): 1.11 fold enrichment (6-mer frequency, TF over GST control); binding signal (ETV2): 1.09 fold enrichment (6-mer frequency, TF over GST control); binding signal (ELF3): 1.09 fold enrichment (6-mer frequency, TF over GST control); binding signal (ERF): 1.05 fold enrichment (6-mer frequency, TF over GST control); binding signal (ETV3L): 1.07 fold enrichment (6-mer frequency, TF over GST control); binding signal (ETS2): 1.06 fold enrichment (6-mer frequency, TF over GST control); binding signal (SPDEF): 1.02 fold enrichment (6-mer frequency, TF over GST control); binding signal (ETV3): 1.14 fold enrichment (6-mer frequency, TF over GST control); binding signal (ETV6): 1.16 fold enrichment (6-mer frequency, TF over GST control)
